One test deals with Klebsiella pneumoniae. As to conditions: Concentration 32 ug.mL-1;; ASSAY_TEST Inhibition of Bacterial Growth; detection method Absorption (OD600); MEDIA CAMHB; plate type 384well; NBS; CORNING #3640; time 18 hr.
The subject of the next test is Candida albicans. As to conditions: Concentration 32 ug.mL-1; ASSAY_TEST Inhibition of Fungal Growth; detection method Absorption (OD530).
The subject of a further test is Cryptococcus neoformans. The note with it: Concentration 32 ug.mL-1; ASSAY_TEST Inhibition of Fungal Growth; detection method Resazurin; Absorption (OD600-OD570); plate type 384well; NBS; CORNING #3640.

Measured potencies and affinities stand elsewhere.

For the compound `Cc1ccc(NC(=O)CSc2nnc3c(=O)n(-c4ccc(C)c(C)c4)ccn23)c(Cl)c1`, the Inhibition (as a rule, the relative decrease from the control value, in per cent) is 12.06% with Klebsiella pneumoniae, 0.25% in the test with Candida albicans and -10.04% with Cryptococcus neoformans.
Regarding `COc1ccccc1-n1ccn2c(SCc3cccc(Cl)c3)nnc2c1=O`, the figures for the Inhibition with Klebsiella pneumoniae, in the test with Candida albicans and with Cryptococcus neoformans were 1.3%, 1.65% and -7.59%, respectively.
As to `Cc1ccc(-c2cc3c4nn(CC(=O)Nc5c(C)cccc5C)c(=O)n4ccn3n2)cc1`, the Inhibition in the test on Klebsiella pneumoniae is on record as 9.73%; in the test on Candida albicans, -0.52%; in the test on Cryptococcus neoformans, -14.67%.
Regarding `CCCN(C)c1nccn2c(=O)n(CC(=O)Nc3ccc(F)cc3)nc12`, the values for the Inhibition with Klebsiella pneumoniae, in the test on Candida albicans and with Cryptococcus neoformans were 16.44%, 1.98% and -8.83%, respectively.
`CCOc1ccc(-n2ccn3c(SCC(=O)c4ccc(C)cc4C)nnc3c2=O)cc1`: the figures for the Inhibition in the test with Klebsiella pneumoniae, in the test on Candida albicans and in the test on Cryptococcus neoformans were 5.02%, 2.76% and -5.48%, respectively.
For `COc1ccc(Cl)cc1NC(=O)Cn1nc2c3cc(-c4ccc(C)c(C)c4)nn3ccn2c1=O`, the Inhibition was -20.97% in the test with Klebsiella pneumoniae, 12.28% in the test with Candida albicans and -11.29% in the test on Cryptococcus neoformans.
For the compound `CCC(Sc1nnc2c(=O)n(-c3ccc(C)c(C)c3)ccn12)C(=O)Nc1cc(OC)ccc1OC` (stereo not given), the Inhibition is recorded as 5.57% in the test with Klebsiella pneumoniae, 2.66% with Candida albicans and -6.72% with Cryptococcus neoformans.
Take `Cc1ccc(-c2cc3c4nn(CC(=O)Nc5ccccc5F)c(=O)n4ccn3n2)cc1C`: the Inhibition is listed as 6.53% in the test on Klebsiella pneumoniae, -0.75% in the test with Candida albicans and -15.58% in the test on Cryptococcus neoformans.
On the same counts, the results for `CCOc1ccccc1NC(=O)Cn1nc2c3cc(-c4ccc(OC)cc4)nn3ccn2c1=O` are 11.29%, 0.88% and -6.6%.
On to `O=C(Cn1nc2n(Cc3ccc(F)cc3)c(=O)c3ccccc3n2c1=O)Nc1ccc2c(c1)OCO2`, for which the Inhibition is reported as 8.5% in the test with Klebsiella pneumoniae, 5.19% in the test on Candida albicans and -6.14% with Cryptococcus neoformans.
As for `Cc1ccc(-n2ccn3c(=O)n(Cc4ccccc4Cl)nc3c2=O)cc1C`, the Inhibition is listed as 4.31% in the test on Klebsiella pneumoniae, 3.38% in the test with Candida albicans and -10.75% in the test with Cryptococcus neoformans.
On the same counts, the results for `CCc1nnc2c(SCC(=O)Nc3ccc(Br)cc3)nc3ccccc3n12` are -1.42%, 31.58% and -6.67%.
For the compound `CC(=O)c1cccc(NC(=O)Cn2c(=O)c3nnc(C(C)C)n3c3ccccc32)c1`, the Inhibition in the test with Klebsiella pneumoniae is recorded as 4.91%; in the test with Candida albicans, 5.31%; in the test on Cryptococcus neoformans, -19.11%.
On to `Cc1cc(C)cc(Nc2nc(C)cc3nn(CC(=O)NC4CCCC4)c(=O)n23)c1`, for which the Inhibition is on record as 17.93% with Klebsiella pneumoniae, 3.67% with Candida albicans and -8.76% with Cryptococcus neoformans.
`CCc1nnc2c(S(=O)(=O)N(Cc3cc(F)cc(F)c3)c3ccc(C)cc3)cccn12`: the Inhibition in the test with Klebsiella pneumoniae is 20.07%; in the test on Candida albicans, 3.29%; with Cryptococcus neoformans, -8.74%.
`CCc1nnc2c(S(=O)(=O)N(Cc3cccc(F)c3)c3ccc(F)cc3)cccn12`: the Inhibition in the test with Klebsiella pneumoniae was -0.41%; in the test on Candida albicans, 1.06%; with Cryptococcus neoformans it was -2.23%.
On to `COc1ccc(NC(=O)Cn2nc3c4cc(-c5ccc(F)cc5)nn4ccn3c2=O)c(OC)c1`, for which the Inhibition with Klebsiella pneumoniae is 14.79%; in the test on Candida albicans, 2.08%; with Cryptococcus neoformans, -15.48%.
For `Cc1ccc(NC(=O)Cn2nc3c(Sc4ccccc4)nc4ccccc4n3c2=O)cc1C`, the Inhibition in the test with Klebsiella pneumoniae is 0.03%; with Candida albicans, 0.48%; in the test with Cryptococcus neoformans it was -2.74%.
`O=C(CSc1nnc2c(=O)n(-c3ccc(Br)cc3)ccn12)Nc1cc(F)ccc1F`: the Inhibition is recorded as 10.57% in the test on Klebsiella pneumoniae, 7.34% with Candida albicans and -16.33% with Cryptococcus neoformans.
Take `O=C(CSc1nnc2c3cc(-c4ccc(F)cc4)nn3ccn12)NCc1ccc(Cl)cc1`: the Inhibition in the test on Klebsiella pneumoniae is 0.77%; in the test on Candida albicans it was 7.94%; in the test with Cryptococcus neoformans it was -17.49%.
Regarding `CC(C)n1c(=O)c2ccc(C(=O)NC3CCCC3)cc2n2c(=O)n(Cc3cccc(C(F)(F)F)c3)nc12`, the Inhibition is recorded as 13.79% with Klebsiella pneumoniae, 1.19% in the test on Candida albicans and -23.89% in the test on Cryptococcus neoformans.
For the compound `COc1ccc(NC(=O)Cn2nc3ccc(SC(C)(C)C)nn3c2=O)cc1OC`, the Inhibition is listed as 16.54% with Klebsiella pneumoniae, -0.86% with Candida albicans and -14.12% in the test on Cryptococcus neoformans.
On the same counts, the results for `Cc1cc2nn(CC(=O)Nc3cc(F)ccc3F)c(=O)n2c(Nc2ccc(C)c(F)c2)n1` are 8.03%, 1.75% and -8.46%.
As for `COc1cccc(NC(=O)Cn2nc3ccc(SCc4ccc(Cl)cc4)nn3c2=O)c1`, the Inhibition in the test on Klebsiella pneumoniae is 6.69%; with Candida albicans it was 11.57%; in the test with Cryptococcus neoformans, -15.62%.
As to `CSc1cccc(NC(=O)Cn2nc3c(SC4CCCCC4)nccn3c2=O)c1`, the Inhibition in the test with Klebsiella pneumoniae is reported as 1.73%; in the test with Candida albicans it was -2.6%; in the test with Cryptococcus neoformans, -1.74%.
`Cc1ccccc1NC(=O)Cn1nc2ccc(SC3CCCCC3)nn2c1=O`: the Inhibition in the test with Klebsiella pneumoniae is reported as 2.21%; in the test on Candida albicans, -1.85%; in the test on Cryptococcus neoformans, -16.32%.
For `COc1cccc(CN(c2ccc(F)c(F)c2)S(=O)(=O)c2ccc3nnc(C)n3c2)c1`, the Inhibition with Klebsiella pneumoniae is on record as 7.43%; in the test with Candida albicans it was 1.78%; with Cryptococcus neoformans it was -8.55%.
On the same counts, the results for `Cc1ccc(CNC(=O)Cn2nc3c(Oc4ccccc4C)nccn3c2=O)cc1` are 12.47%, 1.06% and -7.58%.
On the same counts, the results for `COc1cccc(-n2ccn3c(SCC(=O)Nc4ccc(OC)c(OC)c4)nnc3c2=O)c1` are 16.13%, 5.16% and -5.69%.
For `CC(C)c1nnc2c(SCC(=O)Nc3cccc(Br)c3)nc3ccccc3n12`, the Inhibition is recorded as 2.52% in the test on Klebsiella pneumoniae, 2.36% in the test on Candida albicans and -16.07% in the test on Cryptococcus neoformans.
Turning to `COc1ccc(NC(=O)Cn2nc3ccc(-c4ccc(Cl)cc4)nn3c2=O)cc1OC`, the Inhibition in the test on Klebsiella pneumoniae is reported as 8.45%; with Candida albicans, -2.47%; in the test with Cryptococcus neoformans, -11.98%.
As for `Cc1ccc(-c2cc3c4nnc(SCC(=O)Nc5ccc(C#N)cc5)n4ccn3n2)cc1`, the figures for the Inhibition in the test on Klebsiella pneumoniae, with Candida albicans and with Cryptococcus neoformans were 4.89%, 0.36% and -27.44%, respectively.
Consider `COc1cccc(CN(c2ccc(C)c(F)c2)S(=O)(=O)c2ccc3nncn3c2)c1`, for which the Inhibition in the test on Klebsiella pneumoniae was 1.02%; in the test on Candida albicans, -0.35%; in the test on Cryptococcus neoformans it was -8.8%.
On to `CCc1cccc(NC(=O)Cn2nc3ccc(SC(C)C)nn3c2=O)c1`, for which the Inhibition is reported as 7.23% in the test with Klebsiella pneumoniae, 12.21% in the test with Candida albicans and -12.08% in the test on Cryptococcus neoformans.
The matching figures for `COc1cccc(Oc2nccn3c(=O)n(CC(=O)Nc4ccc5c(c4)OCO5)nc23)c1`: 7.21%, 1.19% and -8.5%.
The matching figures for `COc1ccc(N(Cc2ccc(Cl)cc2)S(=O)(=O)c2ccc3nncn3c2)cc1`: 10.04%, 4.11% and -7.19%.
Regarding `Cc1cccc(NC(=O)c2ccc3nn(CC(=O)N4CCc5ccccc5C4)c(=O)n3c2)c1`, the Inhibition in the test on Klebsiella pneumoniae is -2%; in the test with Candida albicans, 12.37%; in the test with Cryptococcus neoformans, -12.59%.
For `COc1cccc(CN(c2cc(C)cc(C)c2)S(=O)(=O)c2cccn3c(C)nnc23)c1`, the Inhibition with Klebsiella pneumoniae was -4.31%; with Candida albicans it was 1.08%; in the test with Cryptococcus neoformans it was -6.64%.
The matching figures for `Cc1cccc(N(Cc2cccc(Cl)c2)S(=O)(=O)c2cccn3c(C)nnc23)c1`: 4.74%, 3% and -4.93%.
Take `Cc1ccc(NC(=O)Cn2c(=O)c3nnc(C)n3c3ccccc32)cc1F`: the Inhibition in the test on Klebsiella pneumoniae is listed as 7.95%; with Candida albicans, 2.03%; in the test with Cryptococcus neoformans, -16.64%.
In the case of `Cc1ccccc1Oc1nccn2c(=O)n(CC(=O)Nc3cc(F)ccc3F)nc12`, the Inhibition is on record as 13.37% in the test on Klebsiella pneumoniae, -0.39% with Candida albicans and -8.18% with Cryptococcus neoformans.
Consider `Cc1nnc2ccc(S(=O)(=O)N(Cc3cccc(Cl)c3)c3ccc(F)cc3)cn12`, for which the Inhibition is on record as 8% with Klebsiella pneumoniae, 2.21% in the test on Candida albicans and -6.34% in the test with Cryptococcus neoformans.
On to `COc1cccc(CNC(=O)CSc2nnc3c(=O)n(-c4ccc(C)c(C)c4)ccn23)c1OC`, for which the Inhibition is 8.73% in the test on Klebsiella pneumoniae, 0.37% in the test with Candida albicans and -5.22% in the test on Cryptococcus neoformans.
With `CCc1nnc2c(=O)n(CC(=O)Nc3ccc4c(c3)OCCO4)c3ccccc3n12`, the Inhibition in the test with Klebsiella pneumoniae was 1.64%; in the test on Candida albicans, 13.49%; in the test with Cryptococcus neoformans it was -11.52%.
On the same counts, the results for `CCOc1ccc(C(=O)Cn2nc3n(CCC(C)C)c(=O)c4sccc4n3c2=O)cc1` are 4.69%, 2.69% and -12.75%.
The matching figures for `COc1ccc(CCn2c(=O)c3sccc3n3c(=O)n(CC(=O)c4ccccc4)nc23)cc1OC`: 16.06%, 0.73% and -38.41%.
With `CCCn1c(=O)c2sccc2n2c(=O)n(Cc3ccc(Cl)cc3)nc12`, the results for the Inhibition in the test with Klebsiella pneumoniae, with Candida albicans and in the test with Cryptococcus neoformans were 4.43%, 0.41% and -22.99%, respectively.
`O=C(Cn1nc2c(N3CCN(c4ccccc4)CC3)nccn2c1=O)Nc1ccc2c(c1)OCO2`: the Inhibition with Klebsiella pneumoniae was 5.9%; with Candida albicans, 4.15%; with Cryptococcus neoformans, -7.4%.
With `CCCCOc1ccc(-c2cc3c4nnc(SCC(=O)N(C)c5ccc(F)cc5)n4ccn3n2)cc1`, the Inhibition is 3.98% with Klebsiella pneumoniae, 15.18% in the test on Candida albicans and -9.29% in the test on Cryptococcus neoformans.
Regarding `COc1cccc(-n2ccn3c(SCC(=O)Nc4ccc(Br)cc4)nnc3c2=O)c1`, the results for the Inhibition with Klebsiella pneumoniae, in the test on Candida albicans and in the test with Cryptococcus neoformans were -3.95%, 5.78% and -9.82%, respectively.
Turning to `Cc1cc(C)cc(Nc2nc(C)cc3nn(CC(=O)Nc4cc(F)cc(F)c4)c(=O)n23)c1`, the Inhibition in the test on Klebsiella pneumoniae is recorded as 13.54%; in the test with Candida albicans, 4.35%; in the test on Cryptococcus neoformans, -10.24%.
On the same counts, the results for `CCCCOc1ccc(-c2cc3c4nnc(SCC(=O)Nc5cccc(C#N)c5)n4ccn3n2)cc1` are -0.44%, 7.68% and -23.71%.
`CSc1cccc(NC(=O)Cn2nc3ccc(C(=O)NCc4ccccc4)cn3c2=O)c1`: the values for the Inhibition with Klebsiella pneumoniae, in the test with Candida albicans and in the test with Cryptococcus neoformans were 7.41%, 7.13% and -20.24%, respectively.
The matching figures for `COc1ccc(NC(=O)Cn2nc3c(N4CCCC4)nccn3c2=O)cc1Cl`: 15.87%, 1.28% and -15.33%.
On to `Cc1cc(C)cc(NC(=O)Cn2nc3c4cc(-c5ccc(C)c(C)c5)nn4ccn3c2=O)c1`, for which the Inhibition in the test on Klebsiella pneumoniae is 6.91%; in the test on Candida albicans it was 7.8%; in the test on Cryptococcus neoformans it was -17.96%.
Regarding `COc1cccc(-n2ccn3c(SCC(=O)NC(C)C)nnc3c2=O)c1`, the figures for the Inhibition with Klebsiella pneumoniae, in the test with Candida albicans and with Cryptococcus neoformans were 10.83%, 1.96% and -12.8%, respectively.
With `O=C(Cn1nc2c3sccc3ncn2c1=O)Nc1ccc2c(c1)OCO2`, the values for the Inhibition in the test with Klebsiella pneumoniae, in the test on Candida albicans and in the test on Cryptococcus neoformans were -3.23%, 1.42% and -18.53%, respectively.
Take `Cc1cc(C)c(NC(=O)Cn2c(=O)c3nnc(C(C)C)n3c3ccccc32)c(C)c1`: the Inhibition with Klebsiella pneumoniae is given as 11.01%; in the test with Candida albicans, 4.09%; in the test with Cryptococcus neoformans, -5.77%.
On to `CC(C)CCn1c(=O)c2sccc2n2c(=O)n(CC(=O)NC(C)C)nc12`, for which the Inhibition with Klebsiella pneumoniae is reported as 5.25%; in the test with Candida albicans, -0.52%; in the test with Cryptococcus neoformans, -18.15%.
With `Cc1ccc(C)c(-c2cc3c4nnc(CCC(=O)NCCc5ccc(Cl)cc5)n4ccn3n2)c1`, the Inhibition in the test with Klebsiella pneumoniae is 12.88%; in the test with Candida albicans, 1.56%; with Cryptococcus neoformans, -40.65%.

The values above are taken from ChEMBL document CHEMBL4513146, “CO-ADD screening of Karazin Kharkiv National University (Ukraine) compounds”.
